{
  "source": "PubChem BioAssay (NCI)",
  "test": "NCI Yeast Anticancer Drug Screen. Data for the rad14 strain (AID 159);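 further: 0% = growth of vehicle-treated control cultures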",
  "settings": "S. cerevisiae rad14 strain growth inhibition, stronger effect = higher value",
  "procedure": "Growth inhibition of yeast strains with defined genetic alterations is measured as a screen for potential anti-cancer activity. Selected strains with alterations in DNA damage repair or cell cycle control were exposed to compounds and growth inhibition was measured relative to vehicle treated controls. The strain used in this assay is rad14",
  "note": "Compounds without any hit were thinned out: in the full panel of roughly 79,000, 15% have a hit. A number with no mark means an inactive call. Active and inactive are the calls of the source. No stated cut-off is given here; in the data, active means growth inhibition above about 70%; inactive means the rest.",
  "data": [
    {"molecule": "O=C1CSC(c2cccc(Cl)c2)N1c1ccc(-c2ccc(-n3c(-c4ccccc4)nc4ccccc4c3=O)cc2)cc1", "note": "(stereo not given)", "values": [
      {"measurement": "growth inhibition", "setting": "at 1.2 µM", "result": 7, "unit": "%"},
      {"measurement": "growth inhibition", "setting": "at 3.7 µM", "result": 9, "unit": "%"},
      {"measurement": "growth inhibition", "setting": "at 11.0 µM", "result": 15, "unit": "%"},
      {"measurement": "growth inhibition", "setting": "at 33.0 µM", "result": 32, "unit": "%"},
      {"measurement": "growth inhibition", "setting": "at 100.0 µM", "result": 47, "unit": "%"}
    ]},
    {"molecule": "CC(=O)Nc1ccc2c(c1)Cc1cc(N=C3C=CC(=O)O3)ccc1-2", "values": [
      {"measurement": "growth inhibition", "setting": "at 1.2 µM", "result": 12, "unit": "%"},
      {"measurement": "growth inhibition", "setting": "at 3.7 µM", "result": 27, "unit": "%"},
      {"measurement": "growth inhibition", "setting": "at 11.0 µM", "result": "84% (active)"},
      {"measurement": "growth inhibition", "setting": "at 33.0 µM", "result": "99% (active)"},
      {"measurement": "growth inhibition", "setting": "at 100.0 µM", "result": "99% (active)"}
    ]},
    {"molecule": "COc1ccc(/C=C2\\NC(=S)N(/C=C3\\C(=O)Oc4ccccc4C3=O)C2=O)cc1", "values": [
      {"measurement": "growth inhibition", "setting": "at 1.2 µM", "result": 1, "unit": "%"},
      {"measurement": "growth inhibition", "setting": "at 3.7 µM", "result": 0, "unit": "%"},
      {"measurement": "growth inhibition", "setting": "at 11.0 µM", "result": 2, "unit": "%"},
      {"measurement": "growth inhibition", "setting": "at 33.0 µM", "result": 7, "unit": "%"},
      {"measurement": "growth inhibition", "setting": "at 100.0 µM", "result": 21, "unit": "%"}
    ]},
    {"molecule": "COc1cc(O)c(O)c(C(C)(C)C)c1", "values": [
      {"measurement": "growth inhibition", "setting": "at 1.2 µM", "result": -1, "unit": "%"},
      {"measurement": "growth inhibition", "setting": "at 3.7 µM", "result": -3, "unit": "%"},
      {"measurement": "growth inhibition", "setting": "at 11.0 µM", "result": 5, "unit": "%"},
      {"measurement": "growth inhibition", "setting": "at 33.0 µM", "result": 10, "unit": "%"},
      {"measurement": "growth inhibition", "setting": "at 100.0 µM", "result": 19, "unit": "%"}
    ]},
    {"molecule": "CCOC(=O)C#Cc1ccc([N+](=O)[O-])cc1", "values": [
      {"measurement": "growth inhibition", "setting": "at 1.2 µM", "result": 1, "unit": "%"},
      {"measurement": "growth inhibition", "setting": "at 3.7 µM", "result": -4, "unit": "%"},
      {"measurement": "growth inhibition", "setting": "at 11.0 µM", "result": 4, "unit": "%"},
      {"measurement": "growth inhibition", "setting": "at 33.0 µM", "result": 4, "unit": "%"},
      {"measurement": "growth inhibition", "setting": "at 100.0 µM", "result": 5, "unit": "%"}
    ]},
    {"molecule": "O=C(CC(=O)n1nc(-c2ccccc2)c(N=Nc2ccc(Cl)cc2)c1-c1ccccc1)Nc1cccc(Cl)c1", "values": [
      {"measurement": "growth inhibition", "setting": "at 1.2 µM", "result": -4, "unit": "%"},
      {"measurement": "growth inhibition", "setting": "at 3.7 µM", "result": -3, "unit": "%"},
      {"measurement": "growth inhibition", "setting": "at 11.0 µM", "result": -2, "unit": "%"},
      {"measurement": "growth inhibition", "setting": "at 33.0 µM", "result": -1, "unit": "%"},
      {"measurement": "growth inhibition", "setting": "at 100.0 µM", "result": 1, "unit": "%"}
    ]},
    {"molecule": "C=C1CC(CCCl)(c2ccccc2)OC1=O", "note": "(stereo not given)", "values": [
      {"measurement": "growth inhibition", "setting": "at 1.2 µM", "result": -2, "unit": "%"},
      {"measurement": "growth inhibition", "setting": "at 3.7 µM", "result": 25, "unit": "%"},
      {"measurement": "growth inhibition", "setting": "at 11.0 µM", "result": 60, "unit": "%"},
      {"measurement": "growth inhibition", "setting": "at 33.0 µM", "result": "95% (active)"},
      {"measurement": "growth inhibition", "setting": "at 100.0 µM", "result": "99% (active)"}
    ]},
    {"molecule": "CC(=O)OC1CC2C(C)(C)C(=O)C=C[C@]2(C)C2CCC3(C)C(=CCC3[C@H](CO)C[C@H](O)C(=O)C(C)(C)O)[C@]12C", "note": "(stereo not given in full)", "values": [
      {"measurement": "growth inhibition", "setting": "at 1.2 µM", "result": -42, "unit": "%"},
      {"measurement": "growth inhibition", "setting": "at 3.7 µM", "result": -46, "unit": "%"},
      {"measurement": "growth inhibition", "setting": "at 11.0 µM", "result": -29, "unit": "%"},
      {"measurement": "growth inhibition", "setting": "at 33.0 µM", "result": -5, "unit": "%"},
      {"measurement": "growth inhibition", "setting": "at 100.0 µM", "result": "77% (active)"}
    ]}
  ]
}
